Screens deposited in PubChem BioAssay by National Center for Advancing Translational Sciences (NCATS).
TRb SRC2 PPI: TRbeta-SRC2 interaction inhibition; 280,000 tested, 0.065% active; Potency, µM (top dose mostly 106 µM), most hits filed as inhibitors; TRbeta-SRC2 peptide binding, fluorescence polarization; receptor liganded with 1 µM T3; also: nearly all actives have a fitted effect of over 50% in size
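Quantitative HTS by FP: 0.6 uM TRb LBD, 20 nM labeled SRC2 20-mer, 1 uM T3, 5% DMSO; 5 hr ambient incubation; % activity per concentration and potencies from concentration series.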
GoLoco inh red: inhibitors of human Gai1-RGS12 GoLoco interaction (red fluorophore); 230,000 tested, 0.44% active; AID 880; Potency, µM (titrated, usually from 61.6 µM), most hits filed as inhibitors; Gai1:RGS12 GoLoco peptide FP, rhodamine, 10 min; active = well fitted inhibition curve with a large enough effect, not every such curve was filed as active; inactive = no such curve, though single readings can be large or run the other way; also: nearly all actives have a fitted effect of over 30% in size
Target sequence (P63096 whole entry, looked up): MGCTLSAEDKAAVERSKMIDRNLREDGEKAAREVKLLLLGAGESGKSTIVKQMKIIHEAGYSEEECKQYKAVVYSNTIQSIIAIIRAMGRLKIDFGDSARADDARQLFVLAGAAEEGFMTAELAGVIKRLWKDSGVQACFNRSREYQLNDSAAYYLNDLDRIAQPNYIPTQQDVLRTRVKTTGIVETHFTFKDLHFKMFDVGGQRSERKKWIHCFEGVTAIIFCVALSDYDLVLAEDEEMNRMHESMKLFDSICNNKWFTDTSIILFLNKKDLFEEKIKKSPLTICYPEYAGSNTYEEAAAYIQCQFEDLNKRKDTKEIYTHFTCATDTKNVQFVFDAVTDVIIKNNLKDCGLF
Tau FP inhib: blocks human tau fibril formation measured by polarization | P10636 | K18 P301L tau heparin fibrillization, Alexa594 FP, 6 h | Potency, µM (highest dose often 57.7 µM), usual class: inhibitors | 280,000 tested, 0.39% active; also: nearly all actives have a fitted effect of over 55% in size
Target sequence (P10636 561-689 P618L limits assumed): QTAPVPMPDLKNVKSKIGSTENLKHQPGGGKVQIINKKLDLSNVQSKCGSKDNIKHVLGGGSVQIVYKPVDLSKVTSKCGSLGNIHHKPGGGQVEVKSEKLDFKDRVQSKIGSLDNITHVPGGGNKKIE
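Compound effects on tau fibrillization are measured by Alexa 594 fluorescence polarization (ex 555, em 632 nm). K18 P301L tau is used at 15 uM with 0.24 uM labeled tracer, and 20 uM heparin induces aggregation over 6 hr at 37 C.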
Tau fluor cs: counter-screen for tau fibril formation inhibitors; tau K18 P301L Alexa594 fluorescence, heparin fibrillization; Potency, µM (doses to about 57.7 µM); 280,000 tested, 0.93% active; AID 1463; also: nearly all actives have a fitted effect of over 55% in size
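Human K18 P301L tau (15 uM unlabeled plus 0.24 uM Alexa 594-labeled, final) in 100 mM sodium acetate pH 7 was mixed with compound and 20 uM heparin and incubated 6 hr at 37 C.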
Tau ThT inhib: inhibitors of human tau fibril formation, thioflavin T binding. P10636. recombinant tau K18 P301L (four-repeat tau fragment), heparin-induced fibrillization, ThT fluorescence. Potency, µM (highest dose often 57.4 µM), most hits filed as inhibitors. 270,000 tested, 2.1% active; also: nearly all actives have a fitted effect of over 55% in size
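Recombinant human tau K18 fragment […] carrying P301L, 15 uM unlabeled plus 0.24 uM Alexa 594-labeled, was fibrillized with 20 uM heparin in 100 mM sodium acetate pH 7 for 6 hr at 37 C; 30 uM ThT fluorescence read after 1 hr.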
TR SRC2 fluor cs: alters Texas Red total fluorescence, flagging assay interference; TRb/SRC2 Texas Red total fluorescence interference; Potency, µM (doses to about 106 µM); 280,000 tested, 0.29% active; AID 1479; active = well fitted curve in either direction with a large enough effect; inconclusive = small, poorly fitted or top-dose-only effect
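Flags fluorescent or light-absorbing compounds by total fluorescence, S + 2P, at 555 nm excitation and 632 nm emission. Mixture: 20 nM Texas Red SRC2 peptide, 0.6 uM human TRb LBD, 1 uM T3, 5% DMSO; compound exposure 5 h at ambient temperature.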
Hits are given with their value; 0 = inactive; ? = inconclusive; - = not tested or not shown; [ ] = remark or other dose. Sampled rows, rich in hits. Any-hit rate of the full collection: about 3.1%. Unless noted, calls follow the shape of the dose curve; as a rule, active = well fitted curve in the direction sought with a large enough effect; inconclusive = small, poorly fitted or top-dose-only effect, or another doubt; inactive = no such curve, though single readings can be large; an effect the other way counts as inactive or inconclusive.

SMILES	TRb SRC2 PPI	GoLoco inh red	Tau FP inhib	Tau fluor cs	Tau ThT inhib	TR SRC2 fluor cs
CCOC(=O)C1(N(CC)CC)Sc2cc(C)ccc2NC1=O (stereo not drawn)	0	0	0	0	0	0
COc1ccc(-c2c(C)nn3c4c(cnc23)C(=O)CC(c2ccc(C)cc2)C4)cc1 (stereo not drawn)	0	-	0	0	0	14µM[quencher]
S=C(Nc1ccc2c(c1)OCO2)Nc1ccc2c(c1)OCO2	0	0	?	?	25.1µM	0
O=C(O)C(F)(F)S(=O)(=O)O	0	0	0	0	0	0
O=C(N/N=C/c1cn(CCOc2ccccc2)c2ccccc12)c1ccncc1	0	0	0	14.1µM[quencher]	?	0
COc1ccc(Oc2cccc(Cl)c2CNC(=O)CC(C)(C)CC(=O)O)cc1	0	0	0	0	0	0
CC1CCCN(c2csc3ccccc3c2=O)C1 (stereo not drawn)	0	-	0	0	?	0
COc1ccc(NC2=C(NCCO)C(=O)c3ccccc3C2=O)cc1	?	0	?	?	13µM	0
Nc1ccc2nc(-c3ccccc3)[nH]c2c1	0	0	0	0	?	0
NC1=NC(=Nc2cccc(S(N)(=O)=O)c2)c2ccccc21	0	0	0	0	0	0
Cc1cc(C)[n+]2[nH]c(N)c(N=Nc3ccccc3)c2n1	0	0	0	0	16µM	0
O=C1C2=C(NC(=S)NC2c2ccc(Cl)cc2)NC(c2ccc(Cl)cc2)N1c1ccc(Cl)cc1 (stereo not drawn)	0	0	?	?	31.6µM	0
C[n+]1ccccc1N1CCN(c2ccccc2Cl)CC1	0	12.6µM	0	0	0	0
O=C(Nc1ccc(F)c(Cl)c1)N1CC=C(c2c[nH]c3ccccc23)CC1	0	-	?	7.94µM[quencher]	6.31µM	0
COc1ccc2c(c1)c(CC(=O)Nc1c(C)cccc1C)c(C)n2C(=O)c1ccc(Cl)cc1	0	-	0	0	0	0
COc1ccc(S(=O)(=O)NCc2ccccc2)cc1	0	0	0	0	0	0
CC(C)Sc1cc(N2CCCC2)nc(-c2ccccc2Cl)n1	0	0	0	0	0	0
[O-][N+]1=c2ccc(Nc3ccccc3)cc2=NC12CCCCC2	?	0	?	?	7.08µM	0
Cc1ccc(CS(=O)(=O)c2ncc(Cl)c(C(=O)Nc3nc4ccc(C)cc4s3)n2)cc1	0	-	0	?	22.4µM	0
Cc1cc2ccccn2c1C(=S)NC(=O)c1ccccc1	0	0	0	0	16µM	0
O=c1cc(-c2ccccc2)[nH]n1-c1nc2ccccc2[nH]1	0	0	?	?	25µM	0
COc1ccccc1NC(=O)c1ccc(NC(=O)COC(=O)C2CC2C)cc1 (stereo not drawn)	0	0	0	0	0	0
Oc1cc(O)c2c(c1)O[C@@H](c1ccc(O)c(O)c1)[C@H](O[C@@]1(c3cc(O)c(O)c(O)c3)Oc3cc(O)cc(O)c3[C@H](O)[C@@H]1O)C2	-	0[14.2 µM]	-	-	-	-
Cc1ccc(NC(NC(=O)c2ccccn2)C(Cl)(Cl)Cl)cc1 (stereo not drawn)	0	0	0	0	0	0
C=CCOC(=O)CCC(=O)Nc1cc(OC)nc(OC)n1	0	0	0	0	0	0
SMILES	TRb SRC2 PPI	GoLoco inh red	Tau FP inhib	Tau fluor cs	Tau ThT inhib	TR SRC2 fluor cs
Oc1cc2c(cc1O)[C@@H]1c3ccc(O)c(O)c3OC[C@]1(O)C2	0	0	?	?	14µM	0
Cc1ccc2c(c1)N/C(=C(\C=C(/Cl)[N+](=O)[O-])[N+](=O)[O-])N2	0	0	0	?	17.8µM	0
O=C1/C(=C/c2ccc(O)c(O)c2)Oc2cc(O)ccc21	0	0	0	?	14.1µM	0
CCN1CCN(S(=O)(=O)c2cc(OC)c(Cl)cc2OC)CC1	0	0	0	0	0	0
Fc1ccc(-c2cc(-c3cccs3)cc(-c3ccccc3)n2)cc1	0	0	?	0	0	0
Cc1nc(SCC(=O)Nc2ccc(N3CCOCC3)cc2)nc(C)c1C	0	0	0	0	?	0
COc1ccc2c(c1)CCc1c(C(=O)Nc3c(C)nn(Cc4c(Cl)cccc4Cl)c3C)noc1-2	0	-	0	?	?	0.079µM[quencher]
Cc1cc(Nc2cccc(C(F)(F)F)c2)nc2ccc(NC(=O)c3cncc(Br)c3)cc12	0	-	0	5µM[quencher]	?	0
COc1ccc(NC(=O)/C(Cl)=C(/Cl)S(=O)Cc2ccccc2)cn1 (stereo not drawn)	0	0	?	0	?	0
Cc1ccc(CS(=O)(=O)c2ncc(Cl)c(C(=O)Nc3nc4ccc(F)cc4s3)n2)cc1	0	-	0	0	14.1µM	0
CC(C)C(C)(C#N)NC(=O)CSc1nc2scc(-c3ccco3)c2c(=O)n1-c1ccccc1 (stereo not drawn)	?	0	7.9µM	0	10µM	?
CCCC[n+]1ccn(C2=C([O-])c3ccccc3C(=O)/C2=N\S(=O)(=O)c2ccc(Cl)cc2)c1	0	0	?	?	11µM	0
C/C(N)=C(/C#N)C(=O)CSc1nc2cc(Cl)ccc2s1	0	0	?	?	?	0
CCOc1ccc(-n2c(C)cc(/C=N/Nc3nc(C)cc(=O)[nH]3)c2C)cc1	0	0	0	?	?	0
COc1ccc(CCNC(=O)CSc2nnc(Cc3csc(N)n3)n2C)cc1OC	0	0	0	0	0	0
CCn1nc([N+](=O)[O-])c(C(C#N)c2nc3cc(C(F)(F)F)ccc3s2)c(Cl)c1=O (stereo not drawn)	0	0	20µM	6.3µM[quencher]	4.5µM	0
COC(=O)Cn1c(CN2CCN(c3ccc(OC)cc3)CC2)nc2c1c(=O)[nH]c(=O)n2C	0	-	0	0	0	0
O=[N+]([O-])c1cccc(/C=C/c2nc3ccc([N+](=O)[O-])cc3[nH]2)c1	0	0	0	?	?	0
COc1ccc2nc(N=Nc3c(O)ccc4ccccc34)sc2c1	0	0	0	?	2.82µM	0
O=C(CSc1nnnn1C1CCCCC1)N1CCN(C(=O)c2ccco2)CC1	0	0	0[2.34 µM]	0	3.5µM	0
CCN1CCN(c2csc3ccc(Cl)cc3c2=O)CC1	0	-	0	0	?	0
COc1ccc(NC(=O)Nc2cccs2)cc1OC	0	0	0	?	16µM	0
O=C(/C(=C\c1ccccc1)c1nc2ccccc2[nH]1)c1ccc(Cl)cc1	0	0	?	0	22.4µM	0
CC1=CC(C)(C)N2C(=O)C(=O)c3cc(OC(=O)c4ccco4)cc1c32	0	0	0	0	13µM	0
CCc1ccc(CNC(=O)c2cc3cc(S(=O)(=O)N4CCCCC4)ccc3n2C)cc1	0	-	0	0	0	0
CCN1C(=O)/C(=c2\o/c(=C3\C=Cc4ccccc4N3CC)c(=O)n2CC)SC1=S	0	0	0	0	?	0
CN(C)c1ccc(C=Nc2ccc(N(C)C)cc2)cc1	50µM	0	28µM	?	11µM	?
CCN(CC)c1ccc(/C=C2\CCC(/C=N/NC(=O)c3ccc(=O)n(C)c3)=C2N2CCOCC2)cc1	0	0	?	?	?	0
